This passage reports viability results from PubChem BioAssay.

The nature of this test: reducers of endogenous Her2 protein level, primary screen, SKBR3 breast tumor cells, AlphaScreen, ATP viability (AID 461).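 Further: percent of carrier control wells set as 100% viability.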 Conditions: 18-24 h, measured here: SKBR3 viability, ATP luminescence, at 10 µM.
As a reminder, the viability is a read-out of living cells in per cent, often relative to untreated cells. Consider `O=C(CSc1nnc(-c2cccnc2)o1)Nc1ccccn1`, for which the viability worked out at 92.5%.

Consider `CCC1Oc2ccccc2N(CC(=O)Nc2ccc(OC)cc2OC)C1=O` (stereo not given), for which the viability came out at 90.5%. With `Cc1cccn2c(=O)c3cc(C(=O)N4CCCc5ccccc54)n(C)c3nc12`, the viability worked out at 86.5%.

Turning to `CCN(CC)CCCn1c(=S)[nH]c2cc(Cl)ccc2c1=O`, the viability was found to be 101%. On to `CCCCC(=O)NCCNc1nc2c(c(=O)n(C)c(=O)n2C)n1Cc1ccccc1`, for which the viability was 116%. For the compound `O=C(C1CCCCC1)N1CCC(c2nc3c(nnn3Cc3c(F)cccc3Cl)c(=O)[nH]2)CC1`, the viability worked out at 87.5%.

On to `CCOc1ccc(OCC)c(NC(=O)CN2CCN(C(=O)c3ccco3)CC2)c1`, for which the viability was found to be 75%. To `CN(C)CCCNC(=O)c1ccc(CN(c2ccccc2)S(C)(=O)=O)cc1` belongs 97.5%; to `Cc1oc(-c2ccc(Cl)cc2)nc1CS(=O)CC(=O)NCCCN(C)C1CCCCC1` (stereo not given), 91.5%.

With `N#CC1=C(N)OC(c2ccccc2)=C(C#N)C1c1ccc2c(c1)OCO2` (stereo not given), the viability turned out to be 95%. For the compound `O=C1C(C=NCCCn2ccnc2)=C(O)c2ccccc21`, the viability was 83%. Regarding `Cc1c(Cl)cccc1N1C(=O)c2ccccc2C1=O`, the viability is 89.5%. For `CN1C(=O)NC(NC(=O)C2CCCCC2)(C(F)(F)F)C1=O` (stereo not given), the viability came to 93%.

For `CCOC(=O)C1=C(C)Nc2ncnn2C1c1ccccc1F` (stereo not given), the viability came to 94%. As to `CCC(Oc1ccc2ccccc2c1)C(=O)O` (stereo not given), the viability is 89.5%. `C=Cn1c(C(=O)O)cc(CC)c1-c1ccccc1`: the viability is 96%. Take `CC(=O)N1CCc2cc(S(=O)(=O)NC(C(=O)NCc3ccccc3)C(C)C)ccc21` (stereo not given): the viability amounted to 97%. In the case of `COc1ccccc1CN1CCCC(C(=O)N(C)Cc2ccccc2)C1` (stereo not given), the viability is 70%. Turning to `CCOC(=O)c1c(N)sn(-c2ccccc2)c1=S`, the viability worked out at 87%.

On to `Cc1cc(C)c2c(n1)nn1c(N3CCOCC3)cc(C)nc21`, for which the viability turned out to be 90%. To `CC(C)c1cc(C(=O)NCc2ccco2)no1` belongs 101%; to `NC(=O)COC(=O)CNC(=O)c1ccc(Cl)cc1`, 125%; to `Cc1cccc(-c2c3c(=O)n(C)c(=O)n(C)c3cn2-c2ccc(O)cc2)c1`, 102%.

Regarding `Cn1c(SC/C=C/c2ccccc2)nnc1-c1cnccn1`, the viability worked out at 80.5%.

`COc1ccc2nc(N3CCC(C)CC3)c(C#N)cc2c1`: the viability was 108%. With `CC1(C)CC(=O)C(C#N)=C(NCCCO)C1`, the viability came out at 99.5%. Consider `CCCc1[nH]nc2c1C(c1cccc(OC(=O)c3ccco3)c1)C(C#N)=C(N)O2` (stereo not given), for which the viability worked out at 93.5%.

Regarding `CC(=O)N(c1ccc(N(C(C)=O)S(=O)(=O)c2cccs2)cc1)S(=O)(=O)c1cccs1`, the viability turned out to be 90%. Consider `O=C(NCCC1=CCCCC1)N[C@@H](Cc1ccccc1)C(=O)O`, for which the viability was 104%. The same measure for `COc1ccccc1C(=O)n1nc(-c2ccccc2)nc1N`: 91%; for `O=C(O)COc1ccc2occ(C(=O)c3ccccc3)c2c1`: 102%. Consider `O=C(NCC1CCCO1)C1CCCN(S(=O)(=O)c2cccc3nsnc23)C1` (stereo not given), for which the viability worked out at 95.5%.

Regarding `CN1CCN(C(c2cccc(C(F)(F)F)c2)c2nnnn2C(C)(C)C)CC1` (stereo not given), the viability worked out at 94.5%. `Nc1nnnn1/N=C/c1ccccc1OCc1ccccc1`: the viability was found to be 118%.

In the case of `Cc1ccc(C(=O)C2COC(=O)C2)cc1` (stereo not given), the viability came to 109%. As to `O=C(CSc1nnc(-c2c[nH]c3ccccc23)o1)N(Cc1ccccc1)c1ccc(F)cc1`, the viability was determined as 100%.

Regarding `CC(C)OC(=O)CSc1nnc(-c2ccc(C(C)(C)C)cc2)n1N`, the viability worked out at 93%.

For the compound `COc1cc(Br)cc(/C=N/c2ncn[nH]2)c1O`, the viability stood at 134%. Turning to `CSc1ccccc1N=CC1=C(O)CC(C)(C)CC1=O`, the viability turned out to be 118%. With `CC1(C)CC(CCNC(=O)c2ccco2)CC(C)(C)N1`, the viability was 106%.
